Test results: PubChem BioAssay (NCATS)
Unmarked numbers belong to inactive results. Inconclusive results are not listed. Entries that show only a call come without a potency. Activity calls are given as the source filed them. Unless noted, the call rests on the fitted dose curve; in most records, active means well fitted curve in the direction sought with a large enough effect; inconclusive means small, poorly fitted or top-dose-only effect, or another doubt; inactive means no such curve, though single readings can be large; an effect the other way counts as inactive or inconclusive.

Assays:
[1] = target: Mitogen-activated protein kinase 10 (Mus musculus) (UniProt Q61831); assay: JNK3 AlphaScreen Assay (AID 530; active means well fitted curve in either direction with a large enough effect, not every such curve was filed as active;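 further: kinase came from lysate of stimulated human HepG2 cells; signal reports phosphorylation of biotinylated GST-cJun 1-79 at Ser73 with 10 µM ATP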)
In short: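 qHTS titrations with 15 min compound pre-incubation before adding ATP (10 uM final). Read-out: AlphaScreen of Ser73-phosphorylated biotin-GST-cJun using HepG2 lysate JNK3 activated by IL-1β and TNFα.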

[2] = Cell Viability - N2a (AID 540); conditions: N2a mouse neuroblastoma cell viability; activity change, negative = cytotoxicity: at 92.2 µM (top of the series);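 further: cells exposed to compound for 40 h at 37 °C; nearly all actives have a fitted effect of over 45% in size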; further: potency means the concentration at half of the fitted maximal effect
In short: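 Cytotoxicity was scored as loss of cellular ATP in N2a cells, a mouse neuroblastoma line. Compounds are applied in a qHTS concentration series for 40 hr at 37 °C.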

[3] = Cell Viability - NIH 3T3 (AID 541); conditions: NIH 3T3 cell viability, qHTS; activity change, negative = cytotoxicity: at 92.2 µM (top of the series);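 further: cells exposed to compound for 40 hours; nearly all actives have a fitted effect of over 25% in size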; further: potency means the concentration at half of the fitted maximal effect
In short: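 Cells seeded at 1000/well, rested 5 hr at 37 °C, then dosed and incubated 40 hr at 37 °C. CellTiter-Glo added, 20 min room temperature, luminescence read. AC50 by Hill fit.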

[4] = Cell Viability - HUV-EC-C (AID 542);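 further: cells exposed to compound for 40 hours; nearly all actives have a fitted effect of over 35% in size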; further: potency means the concentration at half of the fitted maximal effect
In short: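 Cells were seeded at 1000 per well and incubated 5 hr at 37 °C before compound addition. After 40 hr at 37 °C, CellTiter-Glo reagent was added for 20 min and luminescence read. AC50 values came from Hill-equation modelling.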

[5] = Cell Viability - H-4-II-E (AID 543);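 further: cells exposed to compound for 40 hours; nearly all actives have a fitted effect of over 35% in size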; further: potency means the concentration at half of the fitted maximal effect
In short: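 Cells seeded at 1500 per well and rested 5 hr; compounds added; 40 hr incubation at 37 °C; CellTiter-Glo added, 20 min at room temperature; luminescence read. Hill-equation fits gave AC50.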

[6] = Cell Viability - SH-SY5Y (AID 544);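 further: cells exposed to compound for 40 hours; nearly all actives have a fitted effect of over 55% in size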; further: potency means the concentration at half of the fitted maximal effect
In short: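 Cells were plated at 1500 per well and allowed 5 hr at 37 °C. Compounds were added across a concentration range and incubated 40 hr at 37 °C. CellTiter-Glo was added for 20 min at room temperature before luminescence reading.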

[7] = Cell Viability - Mesenchymal (AID 546);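 further: cells exposed to compound for 40 hours before reading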; further: potency means the concentration at half of the fitted maximal effect
In short: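 CellTiter-Glo luminescence (intracellular ATP, 20 min room temperature) after 40 hr compound exposure at 37 °C of 1000 glomerulus-derived human kidney mesenchymal cells/well; AC50 values obtained by fitting qHTS concentration-response data to the Hill equation.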

[8] = Cellular Toxicity (caspase-3) HepG2 (AID 654);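 further: cells exposed to compound for 16 hours before reading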
In short: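 Caspase 3/7 activation in HepG2 is measured as rising luminescence after a 16 hr treatment at 37 °C. Values are scaled between DMSO basal and 100 uM tamoxifen, and AC50 is fitted with the Hill equation.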

[9] = Cellular Toxicity (caspase-3) Jurkat (AID 655);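 further: cells exposed to compound for 16 h at 37 °C before reading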
In short: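 5000 Jurkat cells/well; compound 16 hr, 37 °C; Caspase-Glo 3/7 added, 20 min RT; luminescence read. Norm: DMSO = 0%, tamoxifen 100 uM = 100%. AC50, Hill model.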

[10] = Cellular Toxicity (caspase-3) HUV-EC-C (AID 656)
In short: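 qHTS; HUV-EC-C, 1000 cells/well; 5 hr settle, 16 hr cmpd, 37°C; Caspase-Glo 3/7, 20 min RT; luminescence. Norm: DMSO = 0%, tamoxifen 100 uM = 100%. Hill-fit AC50.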

[11] = Cellular Toxicity (caspase-3) SHSY5Y (AID 657);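 further: cells exposed to compound for 16 hours at 37 °C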
In short: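 qHTS, SH-SY5Y, 1500 cells/well, 5 h pre-incubation 37 °C; compound 16 h 37 °C; Caspase-Glo 3/7 1 h RT; luminescence. Norm.: DMSO = 0, 10 uM staurosporine = 100%. Hill fit → AC50.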

[12] = Cellular Toxicity (caspase-3) BJ (AID 658); conditions: Potency: caspase-3 activation;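 further: cells exposed to compound for 16 hours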
In short: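 Caspase-Glo 3/7 luminescence, read 1 hr after reagent at room temperature, in normal BJ fibroblasts exposed 16 hours at 37 °C. AC50 values from Hill-equation concentration-response, scaled between DMSO basal and 10 uM staurosporine as 100%.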

[13] = Cellular Toxicity (caspase-3) MRC-5 (AID 659); conditions: Potency: caspase-3 activation
In short: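 Luminescent Caspase-Glo 3/7 read-out (1 h, room temperature) after a 16 h, 37 °C compound exposure of MRC-5 lung fibroblasts at 1500 cells/well. Concentration-response AC50 from Hill equation; 0% DMSO, 100% 10 uM staurosporine.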

[14] = Cellular Toxicity (caspase-3) Mesangial (AID 660);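 further: combined caspase 3 and 7 activity read by Caspase-Glo luminescence; cells exposed to compound for 16 h before the caspase read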
In short: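 Seed cells derived from normal human renal glomeruli, incubate 5 h, add compounds across concentrations and incubate 16 h at 37 °C. Caspase 3/7 activation is then quantified by luciferase light, with AC50 derived by Hill modeling.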

[15] = Cellular Toxicity (caspase-3) H-4-II-E (AID 663);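 further: cells exposed to compound for 16 hr before readout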
In short: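 Caspase 3/7 activation measured by luminescent aminoluciferin substrate cleavage after 16 hr compound treatment of H-4-II-E cells in complete medium. Increase normalized between DMSO (basal) and 100 uM tamoxifen (100%); Hill-equation AC50 from concentration-response.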

[16] = Cellular Toxicity (caspase-3) Hek293 (AID 664);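 further: cells exposed to compound for 16 h at 37 °C before readout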
In short: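 qHTS, HEK293 (human embryonic kidney), 16 h cpd exposure in complete medium. Caspase-3/7 activation = luminescence increase; normalized to DMSO/100 uM tamoxifen; Hill-fit AC50.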

[17] = target: Glucocorticoid receptor (Homo sapiens) (UniProt P04150); assay: GR-GFP Redistribution (AID 450;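 active means compounds whose dose series gives a full or clear partial fitted curve of increased nuclear translocation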; further: potency means the concentration at half of the fitted maximal effect); conditions: U2OS GR-GFP nuclear translocation, laser cytometry, 2 h
[18] = target: Glucocorticoid receptor (Homo sapiens) (UniProt P04150); assay: GR-EFC Redistribution (AID 451; calls by dose curve; further: potency means the concentration at half of the fitted maximal effect); conditions: CHO-K1 GR-EFC translocation, beta-gal luminescence, 2 h
In short: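 Translocation of GR-ED fusion to nuclear EA restores b-gal, read by luminescence after 1 h room-temperature detection. Engineered CHO-K1 biosensor cells, 1,000/well, exposed 2 h at 37 C to titrations up to 46 uM final.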

[19] = target: 3',5'-cyclic-AMP phosphodiesterase 4B (Homo sapiens) (UniProt Q07343); assay: qHTS Assay for Inhibitors of PDE-IV (AID 607; active means well fitted activation curve with a large enough effect in the main read-out, with a control signal flat, not every such curve was filed as active)
In short: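 HEK293 ACTOne cells with CNG channel (1000/well), endogenous PDE4; membrane potential dye, compounds up to 22.9 uM final. Fluorescence Ex 535/Em 590; RO 20-1724 (100 uM final) as reference.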

Chain of Glucocorticoid receptor (Homo sapiens) (P04150 whole entry, looked up, the tested form may be a part): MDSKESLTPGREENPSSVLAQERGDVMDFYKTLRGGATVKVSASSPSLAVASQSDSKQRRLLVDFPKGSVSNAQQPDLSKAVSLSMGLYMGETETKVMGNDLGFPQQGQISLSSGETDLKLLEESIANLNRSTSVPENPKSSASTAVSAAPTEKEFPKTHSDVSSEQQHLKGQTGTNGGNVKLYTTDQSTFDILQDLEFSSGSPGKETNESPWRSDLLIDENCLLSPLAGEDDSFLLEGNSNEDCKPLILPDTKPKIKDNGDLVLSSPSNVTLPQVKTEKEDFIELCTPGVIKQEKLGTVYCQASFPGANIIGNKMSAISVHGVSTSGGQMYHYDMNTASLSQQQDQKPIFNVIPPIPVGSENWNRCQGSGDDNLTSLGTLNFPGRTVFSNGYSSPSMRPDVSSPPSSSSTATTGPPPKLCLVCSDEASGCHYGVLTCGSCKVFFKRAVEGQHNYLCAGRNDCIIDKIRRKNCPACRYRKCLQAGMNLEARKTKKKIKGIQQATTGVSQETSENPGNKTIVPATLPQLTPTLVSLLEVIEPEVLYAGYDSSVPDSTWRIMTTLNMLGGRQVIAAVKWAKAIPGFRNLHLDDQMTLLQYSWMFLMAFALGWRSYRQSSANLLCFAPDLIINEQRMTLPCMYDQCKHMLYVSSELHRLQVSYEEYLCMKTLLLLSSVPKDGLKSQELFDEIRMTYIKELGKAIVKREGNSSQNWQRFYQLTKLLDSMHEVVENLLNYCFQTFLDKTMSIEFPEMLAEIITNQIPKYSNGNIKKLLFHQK
Chain of 3',5'-cyclic-AMP phosphodiesterase 4B (Homo sapiens) (Q07343 whole entry, looked up): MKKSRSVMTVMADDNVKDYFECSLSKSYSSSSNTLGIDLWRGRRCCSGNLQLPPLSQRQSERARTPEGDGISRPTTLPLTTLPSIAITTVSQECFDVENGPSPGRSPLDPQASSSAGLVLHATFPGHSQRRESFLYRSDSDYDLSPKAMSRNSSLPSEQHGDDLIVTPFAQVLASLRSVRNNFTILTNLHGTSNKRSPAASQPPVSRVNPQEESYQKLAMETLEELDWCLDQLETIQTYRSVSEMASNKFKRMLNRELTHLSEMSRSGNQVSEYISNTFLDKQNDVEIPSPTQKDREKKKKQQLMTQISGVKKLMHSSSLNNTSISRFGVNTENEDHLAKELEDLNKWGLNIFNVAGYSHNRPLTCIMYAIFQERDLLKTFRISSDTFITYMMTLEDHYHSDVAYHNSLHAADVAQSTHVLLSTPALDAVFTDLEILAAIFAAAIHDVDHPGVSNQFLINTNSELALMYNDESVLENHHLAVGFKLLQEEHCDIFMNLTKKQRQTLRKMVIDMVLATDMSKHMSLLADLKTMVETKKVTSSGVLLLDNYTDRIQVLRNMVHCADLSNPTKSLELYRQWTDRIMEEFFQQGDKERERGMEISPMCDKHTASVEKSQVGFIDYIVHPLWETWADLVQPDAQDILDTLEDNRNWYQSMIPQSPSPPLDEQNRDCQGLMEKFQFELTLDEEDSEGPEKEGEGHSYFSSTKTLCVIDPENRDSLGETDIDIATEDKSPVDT

Row | Compound | outcome [1] | Potency [2] | Potency [3] | Potency [4] | Potency [5] | Potency [6] | Potency [7] | outcome [8] | Potency [9] | outcome [10] | outcome [11] | Potency [12] | Potency [13] | outcome [14] | outcome [15] | outcome [16] | Potency [17] [µM] | Potency [18] [µM] | Potency [19] | activity change, negative = cytotoxicity [3]
1 | CCOC(=O)c1ccccc1C(=O)OCC | inactive | inactive | inactive | inactive | inactive | inactive | inactive | inactive | inactive | inactive | inactive | inactive | inactive | inactive | inactive | inactive |  |  |  | 
2 | Clc1ccccc1Cl | inactive | inactive | inactive | inactive | inactive | inactive | inactive | inactive | inactive | inactive | inactive | inactive | inactive | inactive | inactive | inactive |  |  |  | 
3 | [Cl-].[Cl-].[Hg+2] | inactive | 31.6 µM (active) | 15.8 µM (active) | 10 µM (active) | 20 µM (active) | 0.158 µM (active) | 12.6 µM (active) | inactive | inactive | inactive | inactive | inactive | inactive | inactive | inactive | inactive |  |  |  | 
4 | ClCC1CO1 (centres undefined) | inactive | inactive | inactive | inactive | inactive | inactive | inactive | inactive | inactive | inactive | inactive | inactive | inactive | inactive | inactive | inactive |  |  |  | 
5 | CCCCCl | inactive | inactive | inactive | inactive | inactive | inactive | inactive | inactive | inactive | inactive | inactive | inactive | inactive | inactive | inactive | inactive |  |  |  | 
6 | CN(N=O)c1cc(O)ccc1O |  |  |  |  |  |  |  |  |  |  |  |  |  |  |  |  | > 46 | > 46 | inactive | 
7 | C[C@H]1CCC[C@H](O)CCCCCc2cc(O)cc(O)c2C(=O)O1 | inactive | inactive |  | inactive | inactive |  | inactive | inactive | inactive | inactive | inactive | inactive | inactive | inactive | inactive | inactive |  |  |  | -108% (active)
8 | CC(C)CCON=O | inactive | inactive | inactive | inactive | inactive | inactive | inactive | inactive | inactive | inactive | inactive | inactive | inactive | inactive | inactive | inactive |  |  |  | 
9 | C=CCN=C=S | inactive | inactive | inactive | inactive | inactive | inactive | inactive | inactive | inactive | inactive | inactive | inactive | inactive | inactive | inactive | inactive |  |  |  | 
10 | O=P(O)(O)C(Cl)(Cl)P(=O)(O)O | inactive |  |  |  |  |  |  |  |  |  |  |  |  |  |  |  |  |  | inactive | 
11 | O=C1CCO1 | inactive | inactive | inactive | inactive | inactive | inactive | inactive | inactive | inactive | inactive | inactive | inactive | inactive | inactive | inactive | inactive |  |  |  | 
12 | O=C(O)C(Cl)(Cl)Cl | inactive | inactive | inactive | inactive | inactive | inactive | inactive | inactive | inactive | inactive | inactive | inactive | inactive | inactive | inactive | inactive |  |  |  | 
13 | O=CC=O | inactive | inactive | 12.6 µM (active) | inactive | inactive |  | inactive | inactive | inactive | inactive | inactive | inactive | inactive | inactive | inactive | inactive |  |  |  | 
